Source: PubChem BioAssay (Tox21)
Results filed as inconclusive are left out. Where a call stands in place of a potency, no number is given. The source made the active and inactive calls. Unless noted, the call rests on the fitted dose curve.

How the values were obtained:
[1] = Nuclear factor erythroid 2-related factor 2/antioxidant responsive element (Nrf2/ARE) small molecule agonists: qHTS cell viability counter screen in human keratinocytes (AID 1919968; active means well fitted curve in the direction sought with a large enough effect in the repeat runs; an effect the other way counts as inactive or inconclusive; further: nearly all actives have a fitted effect of over 55% in size; further: potency means the concentration at half of the fitted maximal effect)
Outline: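 Parallel cytotoxicity read: KeratinoSens HaCaT cells, compound treatment 23 h, viability by CellTiter-Fluor fluorescence 1 h post-reagent.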

[2] = Nuclear factor erythroid 2-related factor 2/antioxidant responsive element (Nrf2/ARE) small molecule agonists: luciferase reporter gene qHTS assay in human keratinocytes (AID 1919969); further: nearly all actives have a fitted effect of over 35% in size
[3] = biological target: Gonadotropin-releasing hormone receptor (Homo sapiens) (UniProt P30968); assay: Human gonadotropin-releasing hormone receptor (GnRHR) small molecule agonists, calcium flux assay in GnRHR-HEK293 cells (AID 1920063); further: nearly all actives have a fitted effect of over 35% in size
Chain of Gonadotropin-releasing hormone receptor (Homo sapiens) (P30968 whole entry, looked up): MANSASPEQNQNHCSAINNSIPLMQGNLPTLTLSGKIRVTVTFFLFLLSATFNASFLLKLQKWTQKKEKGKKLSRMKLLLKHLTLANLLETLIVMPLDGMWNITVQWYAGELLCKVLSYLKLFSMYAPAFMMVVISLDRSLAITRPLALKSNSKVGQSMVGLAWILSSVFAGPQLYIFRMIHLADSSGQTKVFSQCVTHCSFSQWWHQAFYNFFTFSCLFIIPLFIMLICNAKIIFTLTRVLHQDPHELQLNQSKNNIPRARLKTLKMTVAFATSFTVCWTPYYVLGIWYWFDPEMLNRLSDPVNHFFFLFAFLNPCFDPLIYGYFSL
Outline: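 Calcium flux, agonist mode, human GnRHR stably integrated in HEK293; dye 1 h at 37 C before compound; Ex/Em=480/540 kinetic read, 3 min; 15 concentrations, triplicate.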

[4] = biological target: KiSS-1 receptor (Homo sapiens) (UniProt Q969F8); assay: Human kisspeptin (KISS1R) small molecule agonists, calcium flux assay in KISS1R-HEK293 cells (AID 1920064; active means well fitted curve in the direction sought with a large enough effect in the repeat runs; an effect the other way counts as inactive or inconclusive)
Chain of KiSS-1 receptor (Homo sapiens) (Q969F8 whole entry, looked up): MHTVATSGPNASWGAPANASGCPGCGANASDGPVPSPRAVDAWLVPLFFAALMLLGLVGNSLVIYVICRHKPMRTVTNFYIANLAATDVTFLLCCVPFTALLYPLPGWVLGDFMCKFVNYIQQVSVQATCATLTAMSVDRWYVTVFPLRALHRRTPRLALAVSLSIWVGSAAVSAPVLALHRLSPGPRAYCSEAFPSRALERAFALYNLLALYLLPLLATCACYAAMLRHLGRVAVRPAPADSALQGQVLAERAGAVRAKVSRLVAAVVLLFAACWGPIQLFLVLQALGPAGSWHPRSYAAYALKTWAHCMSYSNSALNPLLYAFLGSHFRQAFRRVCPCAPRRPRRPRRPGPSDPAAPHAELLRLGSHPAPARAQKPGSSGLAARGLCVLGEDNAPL
Outline: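 Triplicate 15-concentration series were applied to dye-loaded human KISS1R HEK293 cells, and agonist-evoked calcium fluorescence was captured for 3 min.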

[5] = G protein-coupled receptor (GPCR) small molecule agonists, calcium flux assay: HEK293 wild type cell line counter screen (AID 1920065)
Outline: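 Non-specific calcium responders were flagged by adding DMSO-dissolved compounds to dye-loaded cells and reading 480/540 nm fluorescence each second for 3 min; ATP served as positive control.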

[6] = p53 small molecule agonists, cell-based qHTS assay with human liver microsomes (AID 1963577)
Outline: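 Compounds act here after metabolic activation: human liver microsomes and NADPH, both at 0.5 mg/mL final, were co-added to p53RE-bla cells. Incubation ran 16 h at 37 C, followed by LiveBLAzer detection.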

[7] = p53 small molecule agonists, cell-based qHTS assay with rat liver microsomes (AID 1963578)
Outline: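 Read-out is beta-lactamase reporter fluorescence (LiveBLAzer, 2 h, room temperature, dark) in p53RE-bla cells treated 16 h at 37 C with compound, rat liver microsomes and NADPH, both 0.5 mg/mL final.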

[8] = p53 small molecule agonists, cell-based qHTS assay with human liver microsomes: qHTS cell viability counter screen (AID 1963579); further: nearly all actives have a fitted effect of over 45% in size; further: potency means the concentration at half of the fitted maximal effect
Outline: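 Cells carrying the p53 response-element beta-lactamase reporter are treated for 16 h at 37 C with test compounds in the presence of human liver microsomes and NADPH (both 0.5 mg/mL final); ATP-based CellTiter-Glo luminescence then reports viability.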

[9] = p53 small molecule agonists, cell-based qHTS assay with rat liver microsomes: qHTS cell viability counter screen (AID 1963580); further: nearly all actives have a fitted effect of over 45% in size
Outline: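 Rat liver microsome (0.5 mg/mL final) and NADPH (0.5 mg/mL final) co-incubation with compounds for 16 h at 37 C on HCT-116 p53RE-bla cells; cytotoxicity taken from intracellular ATP luminescence.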

[10] = biological target: 5-hydroxytryptamine receptor 2A (Homo sapiens) (UniProt P28223); assay: 5-hydroxytryptamine receptor 2A (HTR2A) small molecule antagonists, cell-based qHTS assay (AID 1963586); further: nearly all actives have a fitted effect of over 45% in size
Chain of 5-hydroxytryptamine receptor 2A (Homo sapiens) (P28223 whole entry, looked up): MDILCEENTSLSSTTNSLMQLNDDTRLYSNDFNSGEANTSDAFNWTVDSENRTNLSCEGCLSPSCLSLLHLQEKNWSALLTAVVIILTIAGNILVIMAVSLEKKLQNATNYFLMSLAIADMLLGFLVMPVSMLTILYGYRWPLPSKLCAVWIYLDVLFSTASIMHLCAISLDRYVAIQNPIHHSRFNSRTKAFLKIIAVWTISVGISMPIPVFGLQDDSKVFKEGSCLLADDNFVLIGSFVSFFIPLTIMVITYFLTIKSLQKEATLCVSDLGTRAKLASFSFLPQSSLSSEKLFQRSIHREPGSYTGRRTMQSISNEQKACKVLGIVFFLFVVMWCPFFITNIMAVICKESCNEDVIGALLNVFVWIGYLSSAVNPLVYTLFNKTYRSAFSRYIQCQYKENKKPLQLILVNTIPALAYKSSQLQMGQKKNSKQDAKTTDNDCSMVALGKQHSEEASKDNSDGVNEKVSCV
Outline: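 CHO cells stably expressing human HTR2A were plated for 18 h at 37 C, then loaded with calcium dye for 1 h. Compounds were preincubated 5 min at room temperature before DOI (4 nM solution) was added. Kinetic fluorescence was read for 3 min.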

[11] = biological target: Muscarinic acetylcholine receptor M1 (Homo sapiens) (UniProt P11229); assay: Cholinergic receptor muscarinic 1 (CHRM1) small molecule antagonists, cell-based qHTS assay (AID 1963588); further: nearly all actives have a fitted effect of over 40% in size
Chain of Muscarinic acetylcholine receptor M1 (Homo sapiens) (P11229 whole entry, looked up): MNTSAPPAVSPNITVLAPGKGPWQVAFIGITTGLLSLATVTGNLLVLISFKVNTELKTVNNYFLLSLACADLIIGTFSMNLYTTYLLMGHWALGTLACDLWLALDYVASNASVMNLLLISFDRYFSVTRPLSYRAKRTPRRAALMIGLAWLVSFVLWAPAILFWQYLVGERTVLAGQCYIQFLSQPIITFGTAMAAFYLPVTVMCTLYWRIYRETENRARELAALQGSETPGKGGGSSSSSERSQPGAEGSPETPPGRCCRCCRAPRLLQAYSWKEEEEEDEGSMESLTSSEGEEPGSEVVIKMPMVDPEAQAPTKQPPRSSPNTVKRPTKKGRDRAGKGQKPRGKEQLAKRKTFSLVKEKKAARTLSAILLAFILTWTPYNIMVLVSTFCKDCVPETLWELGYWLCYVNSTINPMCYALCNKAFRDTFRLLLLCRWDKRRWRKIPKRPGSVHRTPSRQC
Outline: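 Compounds were tested at 15 concentrations in three independent runs. Dye-loaded CHRM1-CHO cells were exposed 5 min at room temperature before stimulation by acetylcholine added at 50nM. Intracellular calcium was read kinetically on FDSS for 3 min.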

[12] = biological target: Muscarinic acetylcholine receptor M1 (Homo sapiens) (UniProt P11229); assay: Cholinergic receptor muscarinic 1 (CHRM1) small molecule agonists, cell-based qHTS assay (AID 1963589); further: nearly all actives have a fitted effect of over 35% in size
Outline: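 qHTS, 15-point titration, 3 independent runs: compounds pin-transferred onto dye-loaded CHRM1-CHO cells (human M1), calcium fluorescence followed every second to detect agonism.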

[13] = cAMP Responsive Elements (CRE) small molecule agonists, cell-based qHTS assay (AID 1963590)
Outline: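 Quantitative HTS for CRE agonists: HEK 293T CRE-bla cells, overnight plating, 3 h compound incubation at 37 C/5% CO2, then 2 h room-temperature LiveBLAzer B/G FRET substrate loading.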

[14] = cAMP Responsive Elements (CRE) small molecule antagonists, cell-based qHTS assay (AID 1963591; active means well fitted inhibition curve with a large enough effect in the signal ratio in the repeat runs, not every such curve was filed as active; the % refers to the signal ratio; further: potency means the concentration at half of the fitted maximal effect)
Outline: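 Fluorescence intensity from cleaved LiveBLAzer B/G substrate (2 h, room temperature) quantified CRE-bla activity in HEK 293T cells exposed 3 h to compound with 0.25 uM final NKH477.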

[15] = biological target: Beta-2 adrenergic receptor (Homo sapiens) (UniProt P07550); assay: Adrenergic beta2 receptor (ADRB2) small molecule antagonists, cell-based qHTS assay (AID 1963592); further: series mostly up to about 92 µM; nearly all actives have a fitted effect of over 50% in size
Chain of Beta-2 adrenergic receptor (Homo sapiens) (P07550 whole entry, looked up): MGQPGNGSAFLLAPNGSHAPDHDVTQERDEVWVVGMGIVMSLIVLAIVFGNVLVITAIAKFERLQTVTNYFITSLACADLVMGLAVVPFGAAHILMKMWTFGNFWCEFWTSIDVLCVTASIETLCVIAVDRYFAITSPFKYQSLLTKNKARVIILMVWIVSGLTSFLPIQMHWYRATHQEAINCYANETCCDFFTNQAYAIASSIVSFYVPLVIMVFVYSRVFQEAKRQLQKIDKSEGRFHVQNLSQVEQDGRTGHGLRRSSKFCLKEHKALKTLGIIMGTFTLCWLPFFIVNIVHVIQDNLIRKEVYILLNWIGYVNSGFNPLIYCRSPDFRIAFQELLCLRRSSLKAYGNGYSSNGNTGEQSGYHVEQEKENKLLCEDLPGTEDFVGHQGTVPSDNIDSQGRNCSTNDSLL
Outline: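 Assay format: CHO-ADRB2 cells, 18-20hr seeding at 37C/5% CO2, then compound plus 1nM isoproterenol agonist mix for 0.5hr RT. Homogeneous time-resolved fluorescence cAMP detection after 1hr, expressed as 665/615 nm ratio.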

[16] = biological target: D(2) dopamine receptor (Homo sapiens) (UniProt P14416); assay: Dopamine D2 receptor (DRD2) small molecule agonists, cell-based qHTS assay (AID 1963594); further: nearly all actives have a fitted effect of over 35% in size
Chain of D(2) dopamine receptor (Homo sapiens) (P14416 whole entry, looked up): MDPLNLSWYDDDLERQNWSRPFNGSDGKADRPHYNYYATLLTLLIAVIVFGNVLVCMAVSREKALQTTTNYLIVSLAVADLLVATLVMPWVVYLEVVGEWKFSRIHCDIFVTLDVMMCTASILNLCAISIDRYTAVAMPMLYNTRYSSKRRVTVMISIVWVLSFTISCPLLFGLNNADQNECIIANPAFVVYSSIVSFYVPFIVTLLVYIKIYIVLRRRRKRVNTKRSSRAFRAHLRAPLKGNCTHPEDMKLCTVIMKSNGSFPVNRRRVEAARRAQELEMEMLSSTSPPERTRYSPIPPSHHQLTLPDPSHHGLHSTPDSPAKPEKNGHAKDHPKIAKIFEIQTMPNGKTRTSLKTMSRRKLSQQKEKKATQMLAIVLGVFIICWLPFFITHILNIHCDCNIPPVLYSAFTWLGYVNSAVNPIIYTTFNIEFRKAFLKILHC
Outline: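 cAMP accumulation in DRD2-HEK293 cells measured by HTRF after 1 h detection; compounds added 10 min before NKH477 (200nM […]) forskolin-analogue stimulation, 30 min at room temperature, with Ro20-1724 present at 0.1 mM final.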

[17] = biological target: 5-hydroxytryptamine receptor 2A (Homo sapiens) (UniProt P28223); assay: 5-hydroxytryptamine receptor 2A (HTR2A) small molecule agonists, cell-based qHTS assay (AID 1963587); further: nearly all actives have a fitted effect of over 30% in size
Outline: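 Kinetic calcium-flux fluorescence (2 min, 1 sec intervals) after compound addition in agonist mode. HTR2A-CHO cells were cultured 18 h, then dye-loaded 1 h at 37 C.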

[18] = biological target: D(2) dopamine receptor (Homo sapiens) (UniProt P14416); assay: Dopamine D2 receptor (DRD2) small molecule antagonists, cell-based qHTS assay (AID 1963595; active means well fitted inhibition curve with a large enough effect in the signal ratio in the repeat runs, with a control signal flat; the % refers to the signal ratio)
Outline: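 Stable D2 receptor HEK293 line, 24 h after seeding. Compound preincubated 10 min, then quinpirole (12 nM) with forskolin analogue NKH477 (200 nM), 30 min, room temperature. Detection by time-resolved FRET of cAMP.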

[19] = biological target: Beta-2 adrenergic receptor (Homo sapiens) (UniProt P07550); assay: Adrenergic beta2 receptor (ADRB2) small molecule agonists, cell-based qHTS assay (AID 1963593);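 further: CHO cells stably overexpressing human ADRB2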
Outline: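 CHO cells stably over-expressing ADRB2 were plated overnight at 37C, then dosed with compounds plus a stimulation mix containing 100uM IBMX and 25uM Ro-20-1724 for 0.5hr at room temperature. cAMP was measured by HTRF competition, 1hr.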

SMILES | Potency [1] | Potency [2] | Potency [3] | outcome [4] | outcome [5] | Potency [6] | Potency [7] | Potency [8] | Potency [9] | Potency [10] | Potency [11] | Potency [12] | Potency [13] | Potency [14] | Potency [15] | Potency [16] | Potency [17] | Potency [18] | Potency [19]
CCCCCCCCCOC(=O)c1ccc(O)cc1 | 26.9 µM (active) | inactive | inactive | inactive | inactive | inactive | inactive | 18 µM (active) | inactive | inactive | inactive | inactive | inactive | 21.4 µM (active) | inactive | inactive | – | – | –
COc1ccc(CCC(=O)c2c(O)cc(O[C@@H]3O[C@H](CO)[C@@H](O)[C@H](O)[C@H]3O[C@@H]3O[C@@H](C)[C@H](O)[C@@H](O)[C@H]3O)cc2O)cc1O | inactive | inactive | inactive | inactive | inactive | inactive | inactive | inactive | inactive | inactive | inactive | inactive | inactive | inactive | inactive | inactive | inactive | inactive | –
Nc1ccc(S(=O)(=O)NCc2ccccc2)cc1 | inactive | inactive | inactive | inactive | inactive | inactive | inactive | inactive | inactive | – | inactive | inactive | – | inactive | inactive | inactive | inactive | – | inactive
CCc1nn(C2CCCCC2)c2cc(C3(C#N)CCC(C(=O)O)CC3)ccc12 (configuration not stated) | inactive | inactive | inactive | inactive | inactive | inactive | inactive | inactive | inactive | inactive | inactive | inactive | – | – | inactive | inactive | inactive | inactive | –
CO[Si](CCCn1c(=O)n(CCC[Si](OC)(OC)OC)c(=O)n(CCC[Si](OC)(OC)OC)c1=O)(OC)OC | inactive | inactive | inactive | inactive | inactive | inactive | inactive | inactive | inactive | inactive | inactive | inactive | inactive | inactive | inactive | inactive | inactive | inactive | inactive
COc1ccc(N)c([N+](=O)[O-])c1 | inactive | inactive | inactive | inactive | inactive | inactive | inactive | inactive | inactive | inactive | inactive | inactive | inactive | inactive | inactive | inactive | inactive | inactive | –
CC(=O)O[C@@H]1CC2CCC1(C)C2(C)C (some centres not stated) | inactive | inactive | inactive | inactive | inactive | inactive | inactive | inactive | inactive | inactive | inactive | – | inactive | inactive | inactive | inactive | inactive | inactive | inactive
O=C(O)Cc1sc(-c2ccccc2)nc1-c1ccc(Cl)cc1 | inactive | inactive | inactive | inactive | inactive | inactive | inactive | inactive | inactive | inactive | inactive | inactive | – | – | inactive | – | inactive | inactive | inactive
